Assay results as given in PubChem BioAssay (NCI).
About 83,000 compounds went through this panel and 20% of them were active in at least one assay; those are over-represented in the sample as a whole.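 The endpoint reported here, percent growth, reads 100 for growth as untreated, 0 for no net growth and -100 for all cells dead.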 A number with no mark means an inactive call. The source made the active and inactive calls.

The compounds below were run on TK-10 renal (assay: NCI-60 one-dose screen, 48 h (100 = growth as untreated, 0 = no growth, -100 = all killed)). Settings: 10 µM unless noted.
Method: Growth inhibition of the TK-10 human tumor cell line is measured as a screen for anti-cancer activity. Cells are grown in 96 well plates and exposed to the test compound for 48 hours. Compounds are tested at a single concentration, which is 10^-5 M for most compounds. The reported endpoint is percent growth (GI% or GIPRCNT), where numbers from 0 - 100% represent growth inhibition, and numbers from -100% - 0 represent cell death. For example, a value of 40 represents 60% growth inhibition. A value of 0 means no net growth occurred over the course of the experiment. A value of -40 indicates 40% of cells at the beginning of the experiment died by the end of the experiment. A value of -100 means all cells are dead at the end of the experiment.
NCI-60 Human Tumor Cell Lines Screen was performed using the standard one-dose NCI protocol, which is described in more detail at https://dtp.cancer.gov/discovery_development/nci-60/default.htm.
Compounds with GIPRCNT values below 10 were considered active. Activity score was based on GIPRCNT using the following formula: […]
Score is 0 for GIPRCNT values of 100 or above, 50 for GIPRCNT values of 0, and 100 for GIPRCNT values of -100.
With `O=C1/C(=C\c2c[nH]c3ccccc23)c2ccccc2N1c1c(Cl)cccc1Cl` the growth was -29.4% (active).
`O=C1/C(=C\c2cccnc2)SC(=S)N1CCc1ccc(O)cc1` was tested, and the growth was 38.5%.
`Cc1cccc(Cc2cnc(NC(=O)c3ccc4nnsc4c3)s2)c1` showed a growth of 80.9%.
For `c1c[nH]c(CNC2CCCCC2)c1`, the growth was 120%.
`COC(=O)c1c2c(c(C)[n+]([O-])c1C)C(=O)C(NCc1ccc(F)c(Cl)c1)=CC2=O` gave a growth of 58.8%.
For `COc1ccc(Cl)cc1NC(=O)C(Br)C(Br)C(=O)O` (stereo not given), the growth was 111%.
`COc1ccc(N2CCN(c3nc(-c4cc(OC)c(OC)c(OC)c4)nc4ccccc34)CC2)cc1` was tested, and the growth was 113%.
`Clc1cccc(Cl)c1/C=C/c1cc(/C=C/c2c(Cl)cccc2Cl)[nH]n1` gave a growth of 52.2%.
With `O=C1CCC2=C3C4CCCCC4C(=O)C4CCCC(OC2C1)C34` (stereo not given) the growth was 64.3%.
In the case of `Cc1cc[c-]cc1.Fc1c[c-]c(-c2ccccn2)c(F)c1.[Pt+2].c1ccc(P(C[PH+](c2ccccc2)c2ccccc2)c2ccccc2)cc1`, the growth is reported as 31.5%.
Work on `N#Cc1c(N)nc(NCCO)nc1-c1ccc(F)cc1` yielded a growth of 106%.
With `COc1ccc2[nH]c(O)c(C(=Nc3ccc(N(C)C(=O)CN4CCN(C)CC4)cc3)c3ccccc3)c2c1` the growth was 51.8%.
With `Cc1ccc2c(c1)Sc1c(ccc3ccccc13)N2` the growth was 127%.
In the case of `CCN(CCNc1ccc(C)c2sc3ccccc3c(=O)c12)CC(C)(C)O`, the growth is reported as 89.7%.
`Oc1ccc(CN2CCC(N3CCOCC3)CC2)c2cccnc12` was tested, and the growth was 30.6%.
Work on `COC(=O)CCC1=C(C)C2=NC1=CC1=NC(=CC3=NC(=Cc4[nH]c(/c(=C(/C)O)c4C)=C2)C(C(C)=O)=C3C)C(C)=C1CCC(=O)OC` yielded a growth of 123%.
Work on `Cc1c(C(=O)N[C@@H](Cc2ccccc2)C(=O)C(=O)NCCc2ccccc2)[nH]c2ccccc2c1=O` yielded a growth of 118%.
`Cc1c(C(=O)NC(Cc2ccccc2)C(O)C(=O)NCc2ccc(F)cc2)[nH]c2ccccc2c1=O` (stereo not given) showed a growth of 102%.
`Cc1cc(NCc2cc(Nc3ccnc4cc(Cl)ccc34)ccc2F)nc(N2CCN(c3ccccc3)CC2)n1` showed a growth of 88.7%.
Compound `COc1ccc(-c2nc(SCCC(C)C)nc(N/N=C\c3ccccc3O)c2C#N)cc1` has a growth of 101%.
`CCC1(C2CCCC2)NC(=O)NC1=O` (stereo not given) was tested, and the growth was 113%.
`COC(=O)c1ccc(CSc2nnc(-c3c(C)nc4ccc(C)cn34)o2)cc1` was tested, and the growth was 113%.
In the case of `Cc1c(C)c2c(c(C)c1OCC(=O)O)CC[C@@](C)(CCC[C@@H](C)CCC[C@@H](C)CCCC(C)C)O2`, the growth is reported as -0.128% [50 µM] (active).
`Cc1ccc(Cc2cnc(NC(=O)c3ccc4noc(-c5ccccc5)c4c3)s2)cc1` showed a growth of 109%.
Work on `CC(CN1CCCCC1)C(=O)c1ccccc1` (stereo not given) yielded a growth of 96.7%.
`COc1ccc(/C=c2\nc3n(-c4ccccc4)c4nc5c6c(sc5c(=N)n4n-3c2=O)CCCC6)cc1` gave a growth of 124%.
For `Fc1cnc(NC2CC2)nc1-c1cnc2ccc(N3CCOCC3)cn12`, the growth was 6.32% (active).
`NS(=O)(=O)c1ccc(-n2nc(C(=O)N/N=C\c3ccc(F)cc3)cc2-c2ccc(Cl)cc2)cc1` gave a growth of 136%.
For `CC(=O)C(C)Cc1cc2c(cc1C)C(C)(C)CCC2(C)C` (stereo not given), the growth was 100%.
For `COCN1CCC2N(COC)CCC3N(COC)CCC1N23` (stereo not given), the growth was 113%.
In the case of `c1csc(-c2c3ccc(=[N+]4CCCCC4)cc-3oc3cc(N4CCCCC4)ccc23)c1`, the growth is reported as -92.5% (active).
With `COc1cc(/C=N/Nc2ncc(-c3cc4cc5c(cc4o3)OCO5)s2)cc(OC)c1OC` the growth was 101%.
For `O=C(c1ccccc1)N1N=C(c2ccccc2)CC1c1nnc2n(Cc3ccccc3)c(=O)c3c4c(sc3n12)CCCC4` (stereo not given), the growth was 111%.
Compound `COc1cc(/C=C/C(=O)N2CCN(C(=O)c3cc(OC)c(OC)c(OC)c3)CC2)ccc1OCCCN1C(=O)c2cccc3cccc(c23)C1=O` has a growth of 97.5%.
`CC/C=C\C/C=C\C[C@H](O)C/C=C1/C(=O)C=C[C@@H]1C/C=C\CCCC(=O)O` gave a growth of 79%.
In the case of `O=[N+]([O-])c1ccc(OCCO)cc1`, the growth is reported as 117%.
Compound `NS(=O)(=O)c1cnccc1Oc1cccc2cccnc12` has a growth of 107%.
Compound `COCCc1ccc(OCC(O)CNC(C)C)cc1` (stereo not given) has a growth of 110%.
Compound `O=C(CCc1nnc(CN(c2ccccc2)c2ccccc2)o1)c1nc2ccccc2[nH]1` has a growth of 117%.
`Fc1ccc(CNc2c3ccccc3nc3ccccc23)cc1F` gave a growth of 51.1%.
